Compound activity from PubChem.
Rows were chosen to be rich in hits. Some 1.7% of all compounds tested hit in one or more screens of this group.
RXFP1 agonist = qHTS Assay for Agonists of the Relaxin Receptor RXFP1; HEK293T-RXFP1 cAMP TR-FRET, 30 min; response scale: percent of porcine relaxin response, buffer zero; Potency, µM (highest dose often 57.5 µM), for inactives: at the top dose activation, most hits filed as activators; 370,000 compounds, 0.3% hits; Relaxin receptor 1 (Homo sapiens), Q9HBX9; AID 2676, 2010; active = well fitted activation curve with a large enough effect; inconclusive = small, poorly fitted or top-dose-only effect; also: potency is read from the fitted curve at half-maximal effect; nearly all actives have a fitted effect of over 60% in size
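HEK293T cells stably expressing RXFP1 were pretreated with the PDE4 inhibitor Ro 20174, exposed to compounds for 30 min at 37C, lysed, and cAMP was read by TR-FRET. Data normalized to buffer (basal) and 29 nM porcine relaxin (100%).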
pAkt inh = HTS Assay for Inhibitors of Akt Phophorylation: Primary Screen | Neuro2A IGF-stimulated pAkt S473 HTRF, 20 min; active compounds read low | activity change, % for hits at 50 µM | 360,000 compounds, 0.32% hits; in the data active = activity change below about -80%; inconclusive = mostly about -51% to -80%
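Neuro2A cells in DMEM with 0.5% FBS, overnight at 37 deg C, given compound at single 50 µM final, then IGF (6 nM final) for 20 min at 37 deg C. Lysed; phospho-Akt Ser473 by HTRF after 24 h, 665/615 ratio.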
hERG WT inh = qHTS for Inhibitors of KCHN2 3.1: Wildtype qHTS | activity change, % at 1.84 µM | U2OS, BacMam KCNH2, thallium flux FluxOr; active compounds read low | 340,000 compounds, 0.37% hits | AID 720551, 2013;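 active = maximum activity change below -70%; inconclusive = maximum activity change between -70% and -50%; inactive = maximum activity change above -50%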
Target sequence (Q12809 whole entry, looked up): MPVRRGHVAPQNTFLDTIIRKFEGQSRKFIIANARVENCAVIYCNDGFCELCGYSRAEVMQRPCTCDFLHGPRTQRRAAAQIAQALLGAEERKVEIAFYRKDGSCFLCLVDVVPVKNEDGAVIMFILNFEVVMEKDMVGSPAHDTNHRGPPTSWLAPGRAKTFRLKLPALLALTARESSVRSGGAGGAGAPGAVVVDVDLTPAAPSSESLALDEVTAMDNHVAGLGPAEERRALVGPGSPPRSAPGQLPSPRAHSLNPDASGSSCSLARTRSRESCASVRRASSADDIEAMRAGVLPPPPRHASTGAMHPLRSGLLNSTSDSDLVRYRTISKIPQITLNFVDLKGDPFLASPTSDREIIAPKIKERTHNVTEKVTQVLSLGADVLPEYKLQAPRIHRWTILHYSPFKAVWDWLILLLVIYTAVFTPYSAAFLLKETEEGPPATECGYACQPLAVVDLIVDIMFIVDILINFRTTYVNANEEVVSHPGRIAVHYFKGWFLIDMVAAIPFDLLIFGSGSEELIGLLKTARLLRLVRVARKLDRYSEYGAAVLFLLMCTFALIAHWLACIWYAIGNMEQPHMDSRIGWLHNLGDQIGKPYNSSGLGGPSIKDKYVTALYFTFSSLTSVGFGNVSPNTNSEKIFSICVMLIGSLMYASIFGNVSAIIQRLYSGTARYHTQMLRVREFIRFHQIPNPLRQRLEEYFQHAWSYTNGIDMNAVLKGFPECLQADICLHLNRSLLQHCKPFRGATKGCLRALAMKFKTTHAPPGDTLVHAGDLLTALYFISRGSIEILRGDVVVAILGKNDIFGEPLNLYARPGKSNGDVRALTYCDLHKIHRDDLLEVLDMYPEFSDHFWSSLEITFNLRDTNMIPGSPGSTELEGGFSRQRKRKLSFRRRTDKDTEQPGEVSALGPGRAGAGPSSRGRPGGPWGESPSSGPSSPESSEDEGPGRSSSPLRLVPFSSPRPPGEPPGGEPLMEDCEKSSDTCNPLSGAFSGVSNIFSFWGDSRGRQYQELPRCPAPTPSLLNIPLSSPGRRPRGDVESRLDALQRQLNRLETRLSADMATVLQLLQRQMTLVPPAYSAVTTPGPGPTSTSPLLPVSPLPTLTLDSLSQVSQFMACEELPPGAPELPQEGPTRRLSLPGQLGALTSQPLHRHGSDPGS
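U2OS cells transduced with wild-type KCNH2 virus are loaded with FluxOr dye for 45 min, and thallium flux is measured in kinetic reads before and after stimulation buffer. Rate constants are normalized to DMSO controls.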
KCNH2 3.1 inh = qHTS for Inhibitors of KCHN2 3.1: Mutant qHTS | Potassium voltage-gated channel subfamily H member 2, brain isoform KCNH2 3.1 (human) | U2OS KCNH2 3.1, thallium flux FluxOr; active compounds read low | activity change, % (tested at about 1.8 µM) | 340,000 compounds, 0.95% hits | AID 720553, 2013;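 active = maximum activity change below -70%; inconclusive = maximum activity change from -70% to -50%; inactive = maximum activity change above -50%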;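 also: thallium influx rate constant from kinetic fluorescence after stimulation buffer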
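Channel expression came from 3.1 mutant virus (1.77 x 10^8 /mL) applied to suspended U2OS cells for 4 h. Flux was tracked with FluxOr dye plus Red40 quencher, and kinetic rate constants normalized to controls.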
RXFP1 antag = qHTS Assay for Antagonists of the Relaxin Receptor RXFP1. AID 1259400, 2018. 350,000 compounds, 0.59% hits. HEK293-RXFP1, relaxin-stimulated cAMP HTRF, 30 min; active compounds read low. Relaxin receptor 1 (Homo sapiens), Q9HBX9. activity change, negative = inhibition, % at 57.5 µM;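 active = activity change of -60% or lower, but not beyond a set lower limit; inconclusive = change between -60% and -40%, or beyond the set limit; inactive = change above -40%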
Numbers without * were called inactive; i = inactive; ? = inconclusive; / = no result shown. % is scaled to controls: 0 for no effect and ±100 for the full control effect.

SMILES | RXFP1 agonist | pAkt inh | hERG WT inh | KCNH2 3.1 inh | RXFP1 antag
COc1ccc(-c2ccnc(SCC(=O)c3ccc(Cl)cc3)n2)cc1 | 0% | i | 4 | -10 | -5
CSc1ccccc1NC(=O)COC(=O)Cc1ccsc1 | / | i | 1 | -97* | -9
CCN1C(=O)/C(=C/c2cccs2)N(C)C1=S | -1% | i | 0 | -3 | 10
Cc1c(C(=O)/C=C/N(C)C)nnn1-c1ccc(F)c(Cl)c1 | 5% | i | -3 | -4 | -26
CCC(CC)C(=O)Nc1c2c(nn1-c1ccc(F)cc1)CS(=O)(=O)C2 | 2% | i | 3 | -81* | -11
CCCCN(C(=O)c1cc(S(=O)(=O)N2CCOCC2)ccc1F)c1c(N)n(CCCC)c(=O)[nH]c1=O | / | i | 0 | -7 | 2
COc1cccc(COc2ccc3ccc(=O)oc3c2)c1 | 4% | i | -4 | -74* | 1
O=C(O)c1cccc2sc3cc(Cl)ccc3c(=O)c12 | -1% | i | 1 | 10 | /
CN(CC(=O)Nc1cccc(F)c1)C(=O)CSc1ccc(Br)cc1 | 0% | i | -3 | -9 | -72*
CCn1c(SCc2ccc(F)cc2)nnc1C1CCN(S(=O)(=O)c2ccc(OC)cc2)CC1 | 0% | i | 2 | -32 | 4
COc1ccc(CC2(CO)CCN(Cc3ccc(NC(C)=O)cc3)CC2)cc1 | 2% | i | -2 | -23 | -6
O=C(O)CCSCCC(=O)O | 3% | -106%* | 1 | 14 | -4
CCOc1ccc(Oc2ccccc2NC(=O)CN2C(=O)NC3(CCCC3)C2=O)cc1 | 0% | i | 7 | 11 | -3
CCn1c(SCC(=O)NCc2ccco2)nnc1-c1ccncc1 | 0% | / | / | / | /
Cc1nc(SCC(=O)N2CCN(C(=O)c3cccs3)CC2)c2c(C)c(C)sc2n1 | 17% | i | 10 | 4 | -64*
O=C(/C=C/c1ccccc1)CC(=O)c1ccccc1 | / | i | 2 | -86* | -18
OC(CNCCc1ccccc1)COc1ccc(OCC(O)CNCCc2ccccc2)cc1 (stereo not drawn) | -1% | i | -3 | -13 | -8
COc1ccc2c(c1)C=C(CN1CCN(Cc3ccccc3C)C(CCO)C1)CO2 (stereo not drawn) | 1% | i | 6 | -28 | -2
COc1ccc(NS(=O)(=O)c2cc(NC(=O)c3cnc(C)cn3)ccc2N2CCCC2)cc1 | 0% | i | 7 | 11 | -6
Cc1ccc(/C(O)=C2\C(=O)C(=O)N(C)C2c2ccccc2)cc1 (stereo not drawn) | / | i | 39 | -7 | -1
O=C(Nc1ccc(Cl)cc1)N1CCC(c2ccccc2)C1 (stereo not drawn) | -1% | i | 7 | 3 | -10
CCNC(=S)N1CCC(C(=O)c2ccc3c(c2)OCCO3)CC1 | 3% | i | 6 | 6 | 0
Cc1ccc(-c2c(C(=O)Nc3ccccc3C)c(C)[nH]c(=S)c2C#N)o1 | 28µM* | i | -1 | -4 | -2
Cc1ccccc1CS(=O)(=O)Cc1ccc(C(=O)NCCc2ccc(Cl)cc2)o1 | 6% | / | / | / | -96*
CCCCCCNc1nc(NCc2ccco2)nc(OCC)n1 | 0% | i | -24 | -73* | -5
OC(CNCCC(c1ccccc1)c1ccccc1)COc1ccccc1 (stereo not drawn) | 0% | i | -11 | -97* | ?
NC(=O)c1ccc(Cc2ncc(C(F)(F)F)cc2Cl)s1 | 1% | -106%* | -13 | -22 | 0
COc1ccccc1S(=O)(=O)Cc1ccc(C(=O)N2CCN(c3ccccc3)CC2)o1 | -3% | -124%* | 2 | -5 | -16
CC(C)(C)C(=O)CN1C(=O)NC(c2ccccc2)(c2ccccc2)C1=O | 2% | i | -2 | -16 | -20
